Measured potencies and affinities stand elsewhere. A number with no mark means an inactive call. No rule for the calls is given here.

The experiment can be described thus: host cell cytotoxicity of antiviral hits, dose response, cytotoxicity control for West Nile virus antiviral project, secondary assay (AID 1650). The note with it: Mammalian host cell viability, cytotoxicity counter-screen; series mostly up to 10 µM; viability: at the top concentration.
Broadly, the viability is a per cent measure of how many cells are alive, often set against a control. In the case of `Cc1ccc(C)c(CN2C(=O)c3ccccc3S(=O)c3ccc(C(=O)NCCCN4CCCC4)cc32)c1` (stereo not given), the “viability” value was 76.6%.
In the case of `Cc1ccc(S(=O)(=O)NCc2ccc(C(=O)NCCCN3CCC(Cc4ccccc4)CC3)cc2)cc1` it was 82.9% [at 20 µM]; in that of `CN(C)CCCNC(=S)N1CCN(c2nc(-c3ccccc3)cs2)CC1`, 81.2%; in that of `COc1ccc(C(=O)CSc2nnc(-c3ccc(S(=O)(=O)N4CCOCC4)cc3)o2)cc1`, 93.2% [at 20 µM].
As for `O=C(CN1C(=O)/C(=C\c2cccc(Cl)c2)Sc2ccccc21)NCCCN1CCOCC1`, the figure is 78.4% [at 20 µM]; as for `N#Cc1cc(-c2ccc(Cl)cc2)cnc1Sc1ccc(F)cc1`, 83.1% [at 20 µM]; as for `CCOc1ccc2nc(N3CCCC(C(=O)NCCCN4CCCCC4)C3)sc2c1` (stereo not given), 82.1%.
In the case of `CN1CCN(CCCN2c3ccccc3Sc3ccc(C(F)(F)F)cc32)CC1` it was 74.9%; in that of `CCCC1(c2ccccc2)NC(=O)N(CC(=O)Nc2sc(-c3ccccc3)cc2C(=O)OCC)C1=O` (stereo not given), 78.4% [at 20 µM]; in that of `CCC(C)NC(=O)/C(=C/c1ccco1)c1ccccc1` (stereo not given), 95.4%.
Take `Cc1ccc(S(=O)(=O)c2c(N)n(CCCN(C)C)c3nc4ccccc4nc23)cc1`: the “viability” value is 87% [at 20 µM].
In the case of `Cc1cc(N2CCN(C)CC2)nc2ccc(NC(=S)NCc3cccs3)cc12` it was 72.5% [at 20 µM]; in that of `CCOC(=O)c1sc(NC(=O)Nc2ccccc2)cc1C`, 88.8% [at 20 µM]; in that of `CC1CN(C(=O)CCC(=O)NCCCN2CCC(Cc3ccccc3)CC2)c2cc(Cl)ccc2O1` (stereo not given), 80.6% [at 20 µM].
In the case of `C/C(N)=C(/C#N)C(=O)COC(=O)c1cc(-c2cccc(Br)c2)nc2ccccc12` it was 75.5%; in that of `Cc1ccc(OCC(=O)c2cc(C)c(C)cc2C)c([N+](=O)[O-])n1`, 92.3% [at 20 µM]; in that of `CCc1ccc(NC(=O)CSc2nc3ccccc3c(=O)n2CCCC(=O)NCCCN2CCOCC2)cc1`, 86.5% [at 20 µM].
As for `CN1CCN(C(=O)CCN2C(=O)/C(=C/c3ccccc3Cl)SC2=S)CC1`, the figure is 72.8%; as for `CCCCCn1c(N2CCC(Cc3ccccc3)CC2)nc2c1c(=O)[nH]c(=O)n2C`, 71.8%.
For `CC(=O)OCC1O[C@@H](O[C@@H]2C[C@H]3C(C)(C)[C@H](OC(C)=O)CC[C@]3(C)[C@H]3CC[C@]45C[C@]4(CC[C@H]5[C@@H](C)C[C@@H](O)[C@H](O)C(C)(C)O)[C@@]32C)[C@H](O)[C@@H](O)[C@@H]1O` (stereo not given in full), the “viability” value is 93.6%.
As for `N#Cc1ncc(-c2ccc3c(c2)OCCOCCOCCOCCOCCO3)nc1C#N`, the figure is 86.6%; as for `COc1ccc2[nH]c3nc(SCc4nnc(-c5ccc(C)cc5)o4)nnc3c2c1`, 80.5%.
As for `Cc1ccc2oc(=O)c3cc(C(=O)NCCCN4CC(C)CC(C)C4)sc3c2c1` (stereo not given), the figure is 71.7% [at 20 µM].
As for `COc1ccc(C2c3c(ncn(CCCO)c3=N)Oc3ccc4ccccc4c32)cc1OC` (stereo not given), the figure is 86% [at 20 µM].
As for `CCn1cc(CNCc2cn(C)nc2-c2ccc(C3CCCCC3)cc2)cn1`, the “viability” value was 80%.
In the case of `Cn1c(CCN2CCCCC2)nc2cc(NC(=O)COc3ccc([N+](=O)[O-])cc3)ccc21` it was 81.4%.
For `CN1CCN(c2ccc(C(F)(F)F)cc2NC(=O)Nc2ccccc2)CC1`, the “viability” value was 79.8%.
As for `Cc1ccc(-c2nc3ccccc3n3nnnc23)cc1`, the figure is 77.4% [at 20 µM]; as for `CCCC1=Nc2cc(C(=O)NCCN3CCCC3)ccc2Sc2ccccc21`, 81.4%; as for `O=C(CCN1C(=O)/C(=C/c2ccccc2)SC1=S)NCCc1ccc(O)cc1`, 73.5%.
As for `Cc1cccc(CN2CCC(CNC(=O)CSc3cc(=O)n(C)c4cc(Cl)ccc34)CC2)c1`, the figure is 78.6%; as for `CC(C)C(C(=O)Nc1ncn[nH]1)N1C(=O)c2ccccc2C1=O` (stereo not given), 94.5%.
In the case of `CN(C)CCNC=C(C(=O)Nc1ccc(Cl)cc1Cl)C(=O)Nc1ccc(Cl)cc1Cl` it was 80.2% [at 20 µM]; in that of `CN1CCN(c2ccc(S(=O)(=O)N3CCCCC3)cc2NC(=O)c2ccc3ccccc3c2)CC1`, 85.4%.
`CCOC(=O)c1c(NC(=O)CN(C)C2CCN(C)CC2)sc(C(=O)Nc2ccccc2)c1C`: the “viability” value is 84.1% [at 20 µM].
In the case of `CCCCOC(=O)Cn1c2ccc(OC)cc2c2nc3ccccc3nc21` it was 80.7% [at 20 µM].
As for `Cc1onc(-c2cccc(Cl)c2Cl)c1C(=O)O/N=C(\N)c1ccc([N+](=O)[O-])o1`, the figure is 80.5%.
As for `COC(=O)c1ccc(/C=C2/SC(=S)N(CCCC(=O)Nc3ccc(O)cc3)C2=O)cc1`, the figure is 82.6%; as for `CCOc1ccc(NCc2cc3c(C(C)(C)C)nn(-c4ccccc4)c3[nH]c2=O)cc1`, 88.3%; as for `CCN1CCN(CCCNC(=O)c2ccc3c(Cl)c4c(nc3c2)CCCC4)CC1`, 86.8%.

(Values after PubChem BioAssay AID1650 (Southern Research Specialized Biocontainment Screening …, 2009).)
